RORgamma inh: blocks mouse ROR gamma transcriptional activity. Drosophila S2 Gal4-RORgamma UAS-luciferase reporter, 20 h. Potency, µM (titrated, usually from 53.6 µM), for the others: at the highest dose activity change, negative = inhibition, most hits filed as inhibitors. 310,000 compounds, 5.4% hits. AID 2551; note: nearly all actives have a fitted effect of over 60% in size
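Drosophila Schneider cells stably carrying a metallothionein-driven Gal4 DBD–ROR gamma fusion and a UAS-Photinus luciferase reporter were exposed to compound for 1 hr, then induced with copper sulfate (700 uM final) for 20 hr at ambient temperature before luminescence reading.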
Gal4-VP16 FLuc: counter-screen for ROR gamma inhibitors: Gal4-VP16 reporter; AID 2546; Drosophila S2 Gal4-VP16 UAS-luciferase, luminescence, 20 h; 310,000 compounds, 3.5% hits; Potency, µM (highest dose often 53.6 µM), inactives show top-dose activity, negative = inhibition, hits mostly inhibitors;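 note: Gal4-VP16 expression switched on by copper sulfate through the metallothionein promoter; nearly all actives have a fitted effect of over 50% in size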
TDP1 cell CPT: DT40-hTDP1 cell growth loss with CPT; AID 686979; 420,000 compounds, 12% hits; Potency, µM (highest dose often 46.2 µM), for inactives: top-dose activity change, negative = growth inhibition, hits mostly inhibitors; chicken DT40 Tdp1-/-;hTDP1 cells + 20 nM CPT, ATP luminescence, 48 h; note: nearly all actives have a fitted effect of over 55% in size
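Chicken DT40 Tdp1-/- cells stably complemented with human TDP1 were seeded at 400 cells/well in medium containing 20 nM camptothecin, exposed to pin-transferred compounds, and grown at 37 °C for at least 48 hr. Viability was read as ATP luminescence.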
DT40 TDP1 no CPT: qHTS for Inhibitors of human tyrosyl-DNA phosphodiesterase 1 (TDP1): qHTS in cells in absence of CPT; AID 686978, 2013; DT40 Tdp1-/- hTDP1 cells, no CPT, ATP luminescence, 48 h; Potency, µM (doses to about 46.2 µM), inactives show top-dose activity change, negative = growth inhibition, most hits filed as inhibitors; 420,000 compounds, 15% hits; note: nearly all actives have a fitted effect of over 55% in size
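Growth kinetics read by CellTiter-Glo luminescence after ≥48 hr at 37 °C. Cells: DT40 Tdp1-/- stably carrying human TDP1, 400 per well, compound exposure in the absence of CPT (DMSO vehicle).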
TDP1 block: inhibitors of human tyrosyl-DNA phosphodiesterase TDP1. 350,000 compounds, 0.28% hits. recombinant TDP1, AlphaScreen DNA substrate cleavage. Potency, µM (series often up to 130 µM), for the others: at the top dose activity change, negative = inhibition, most hits filed as inhibitors. Q9NUW8. AID 485290; note: nearly all actives have a fitted effect of over 40% in size
Target sequence (Q9NUW8 whole entry, looked up): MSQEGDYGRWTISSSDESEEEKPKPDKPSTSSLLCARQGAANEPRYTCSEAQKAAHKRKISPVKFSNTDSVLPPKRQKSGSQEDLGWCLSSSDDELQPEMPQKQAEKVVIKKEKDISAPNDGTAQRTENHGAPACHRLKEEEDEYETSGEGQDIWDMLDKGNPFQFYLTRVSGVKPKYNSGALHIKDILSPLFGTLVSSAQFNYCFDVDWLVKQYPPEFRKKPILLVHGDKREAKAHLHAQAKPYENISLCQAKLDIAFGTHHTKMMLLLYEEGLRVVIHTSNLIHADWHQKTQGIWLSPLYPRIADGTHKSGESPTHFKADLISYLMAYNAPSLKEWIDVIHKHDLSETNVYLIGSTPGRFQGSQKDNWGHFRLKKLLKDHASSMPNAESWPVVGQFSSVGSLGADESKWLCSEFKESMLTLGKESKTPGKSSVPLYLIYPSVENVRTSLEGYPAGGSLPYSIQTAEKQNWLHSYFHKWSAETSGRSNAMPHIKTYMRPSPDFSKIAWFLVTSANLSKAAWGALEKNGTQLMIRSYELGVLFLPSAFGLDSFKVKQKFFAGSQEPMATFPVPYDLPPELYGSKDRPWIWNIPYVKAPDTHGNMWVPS
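AlphaScreen read-out: signal falls as enzyme removes the 3' tyrosine-FITC from a 5'-biotinylated DNA oligo (15 nM, 5 min, RT). Enzyme was E. coli-made recombinant Tdp1 at 1 nM, exposed to compound for 15 min beforehand; beads 10 ug/ml, 10 min.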
* hit, by the source's call; u = inconclusive; x = no result given; [ ] = dose if it differs, or a comment. A selection: hits, their analogues and other compounds. The true share with any hit is near 19%. Calls come from the whole dose curve; as a rule, active = well fitted curve in the direction sought with a large enough effect; inconclusive = small, poorly fitted or top-dose-only effect, or another doubt; inactive = no such curve, though single readings can be large; an effect the other way counts as inactive or inconclusive. % is set by controls: 0 for no effect and ±100 for the full control effect; potency is the fitted concentration of half-maximal effect.

SMILES	RORgamma inh	Gal4-VP16 FLuc	TDP1 cell CPT	DT40 TDP1 no CPT	TDP1 block
Cn1ncc2c(Nc3cc(Cl)cc(Cl)c3)ncnc21	44.6%	-2.6%	u	u	0.6%
Cc1ccccc1-n1ncc2c1CC(C)(C)CC2NC(=O)CSc1ccncc1 (configuration not stated)	u	-8.0%	u	16.4µM*	3.6%
O=C1c2ccccc2CCC1CNCCc1ccc(O)cc1 (configuration not stated)	x	x	-82.8%	20.6µM*	3.7%
O=[N+]([O-])c1cccc2c(S(=O)(=O)N3CCOCC3)cccc12	-14.1%	-14.7%	u	u	20µM*
CC(=O)Nc1cc2c3ccccc3ccc2c2ccccc12	x	x	-9.2%	-17.6%	x
CCC(C)Nc1nc2c(c(=O)n(C)c(=O)n2C)n1Cc1ccc(F)cc1 (configuration not stated)	12.8%	4.4%	18.4µM*	u	2.3%
COC(=O)CSc1nnc(CNC(=O)c2cccs2)n1-c1cccc(C)c1	-11.0%	-7.8%	2.8%	-27.0%	2.0%
CCOc1ccc(-c2c(C)nn3c(C)c(C(=O)NCc4ccc(Cl)cc4)cnc23)cc1OCC	x	x	1.16µM*	1.64µM*	3.2%
Cc1nnc(NC(=O)CSc2nc(C(C)C)nc3ccccc23)s1	-10.1%	-3.4%	6.51µM*	7.08µM*	-5.6%
O=C(COC(=O)/C=C/c1ccc(C(F)(F)F)cc1)NCCC1=CCCCC1	-4.4%	0.6%	-17.4%	2.7%	2.2%
N#Cc1c(-c2ccc(Cl)cc2)cc(-c2cccs2)nc1SCC(=O)O	12.2%	-16.6%	-5.0%	u	x
O=C(NCc1ccccc1)C1CCCN(c2ncnc3c2nc2n3CCCCC2)C1 (configuration not stated)	0.0%	-14.8%	u	20.6µM*	2.2%
N#CCCN(Cc1ccccc1)C(=S)Nc1ccc(F)cc1	0.2%	-7.4%	-8.5%	-17.6%	-2.9%
CCOC(=O)C1CCN(C(=O)CCc2c(C)nc3c(-c4ccc(F)cc4)c(C)nn3c2C)CC1	13.3%	0.3%	8.2µM*	u	-2.0%
Cc1ccc(N2C(=O)C(CC(=O)Nc3cccc(F)c3)N(CCc3ccccc3F)C2=O)cc1 (configuration not stated)	x	x	16.4µM*	20.6µM*	1.3%
COC(=O)CCC/C=C1/SCC(NC(=O)c2ccccc2)C1=O (configuration not stated)	2.4%	3.7%	25.9µM*	16.4µM*	2.0%
Cc1ccccc1N1CCN(c2ccc(NC(=O)C3CCCCC3C(=O)O)cc2)CC1 (configuration not stated)	u	2.5%	u	9.2µM*	5.3%
COc1ccc2[nH]c3c(c2c1)CCN1C(=O)N([C@@H](C)C(=O)NCc2ccc(F)cc2)C(=O)[C@]31C	17.3%	9.8%	-12.3%	u	x
Cc1ccc(N(CN2CCCC2=O)C(=O)c2ccc(C)c(C)c2)cc1	-32.9%	26.9%	8.2µM*	7.31µM*	-1.0%
CN(C1CCCCC1)S(=O)(=O)c1ccc2c(c1)c(=O)c(C(=O)N1CCN(c3ccccc3F)CC1)cn2C	x	x	0.9%	-0.1%	0.0%
C/C(N)=C(/C#N)C(=O)COC(=O)c1cc(-c2ccc(Br)cc2)nc2ccccc12	31.2%	u	14.6µM*	9.2µM*	2.8%
Cc1ccc(C(=O)NCC(=O)N2CCCCCCC2)cc1	x	x	-2.4%	-17.1%	2.6%
CC(=O)Nc1ccc(/C=C/c2ccnc3ccccc23)cc1	x	x	15.8µM*	11.2µM*	x
O=C(OCC(=O)C12CC3CC(CC(C3)C1)C2)c1cccnc1	3.0%	-5.9%	-12.2%	-17.1%	3.5%
Cc1noc(C)c1C(=O)Nc1ccc(N(C)C)cc1	4.2%	-9.0%	-12.1%	37.6%	2.5%
SMILES	RORgamma inh	Gal4-VP16 FLuc	TDP1 cell CPT	DT40 TDP1 no CPT	TDP1 block
CCCN(CCC)c1nc(N(CCC)CCC)[nH]c(=O)n1	4.8%	-0.8%	23.1µM*	18.4µM*	5.4%
COc1cccc(/C=N/NC(=O)c2[nH]c(C)c(C(=O)N/N=C/c3cccc(OC)c3)c2C)c1	-4.2%	-0.3%	u	u	0.0%
CCOC(=O)c1sc(/N=C/c2ccc(O)cc2O)cc1C	35.2%	16.8%	-2.3%	-20.4%	0.6%
O=C(CCN1CCOCC1)Nc1cc(C(=O)Nc2ccc(Cl)cc2)ccc1N1CC2CC(C1)c1cccc(=O)n1C2 (configuration not stated)	2.1%	11.2%	u	-26.1%	4.4%
Cc1cccc(C)c1NC(=O)CCSc1nc(-c2ccc3c(c2)OCO3)cc(C(F)(F)F)n1	x	x	x	x	-1.1%
CC(=O)c1c(C)oc2ccc(N(C(C)=O)S(=O)(=O)c3cccc4cccnc34)cc12	16.6%	-13.9%	2.06µM*	4.11µM*	8.4%
Cc1cccc(N2CCN(C(=O)c3ccccc3NC(=O)C3CC=CCC3C(=O)O)CC2)c1 (configuration not stated)	-0.9%	-11.5%	u	5.8µM*	3.5%
CC1(C)Cc2c(cnn2-c2ccc(F)cc2)C(NC(=O)CCC(F)(F)F)C1 (configuration not stated)	32.6%	-6.9%	-17.7%	-16.2%	5.1%
OC1CN=C2CCCc3c2n(c2ccc(Cl)cc32)C1 (configuration not stated)	14.0%	0.9%	-7.7%	-23.3%	4.7%
O=c1c2ccccc2sn1-c1ccc(S(=O)(=O)N2CCCCC2)cc1	x	x	2.06µM*	15.8µM*	-0.5%
C=CCN=C1CC(C)(C)C(C(=O)OC)C(O)=C1C(=O)CCC (configuration not stated)	3.1%	-10.9%	-23.4%	-11.1%	0.0%
CN(CCc1ccccc1)C(=O)c1ccc(NC(=O)Cc2cccc(NC(=O)C3CCN(C(=O)C4CC4)CC3)c2)cc1	x	x	-6.1%	-15.0%	x
Cc1ccc(NC(=O)c2sc3ccccc3c2Cl)nc1	u	u	-12.3%	-24.7%	2.0%
NC(=O)c1ccc(Sc2nnc(-c3cccs3)n2CC2CCCO2)c([N+](=O)[O-])c1 (configuration not stated)	-24.1%	-65.8%	u	-7.6%	-1.1%
COc1ccc(N2CCCn3c2nc2c3c(=O)n(Cc3ccc(C)cc3)c(=O)n2C)c(OC)c1	9.5%	4.2%	u	u	7.5%
COc1ccc(-c2noc(CCCCC(=O)N3CCN(c4cc(C)ccc4C)CC3)n2)cc1	x	x	4.11µM*	2.91µM*	0.2%[56.1 µM]
CN(C)c1ncnc2sc(-c3ccccc3)cc12	2.2%	19.1%	u	-23.0%	2.3%
O=c1c(Cl)c(Cl)cnn1-c1ccccc1	10µM*	11.2µM*	2.91µM*	3.26µM*	2.8%
CC(=O)NCC1(c2ccccc2)CCN(CC2COc3ccccc3O2)CC1 (configuration not stated)	x	x	0.1%	7.5%	x
Cc1ccc(OCC(=O)N/N=C\c2ccc(C)o2)c([N+](=O)[O-])c1	8.0%	8.4%	u	u	2.5%
CNc1cccccc1=S	0.5%	-3.0%	3.26µM*	4.61µM*	3.55µM*
CCN(CC)C(=O)[C@H]1C[C@H](CC(=O)NCC23CC4CC(CC(C4)C2)C3)C(=O)N2CCc3c([nH]c4ccc(Cl)cc34)[C@]12C	x	x	16.4µM*	18.4µM*	2.6%[56.1 µM]
COCCn1c(=O)c(-c2cn(C)c3ccccc23)nc2cncnc21	-12.3%	10.4%	1.5%	-13.3%	x
CCC(C(=O)NC1CCCC1)N(C(=O)Cn1nnc(-c2ccc(C)o2)n1)c1ccc(F)cc1 (configuration not stated)	-37.3%	u	-18.5%	u	8.6%
